# EBNA-1 inhibitor = blocks EBNA-1 binding to DNA. inhibition, % at 14.8 µM. EBNA-1 DNA binding, fluorescence polarization. 300,000 compounds, 0.34% hits. AID 1950; in the data active = inhibition above about 28%
# TPT1 inh = blocks Candida albicans tRNA 2'-phosphotransferase. recombinant caTPT1, FP RNA substrate dephosphorylation. inhibition, % at 5 µM. 300,000 compounds, 0.81% hits. AID 1962;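 active = inhibition above the mean of all tested compounds plus 3 SD, set per screening campaign, cut at about 24% in these data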;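 note: plate controls were DMSO alone for no effect and ferristatin control at 100 nM for full effect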
# GRIN3A LBD mod = modulates the human NR3A ligand-binding domain | 340,000 compounds, 2.5% hits | AID 1259313 | Tm shift relative to glycine control, % at 25 µM | NR3A LBD differential scanning fluorimetry, Tm shift; 0% = protein alone, 100% = glycine-bound protein;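 active = melting temperature shift of at least 10% of the positive control shift, at one fixed dose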
# Rpn11 inh = blocks the human proteasome subunit Rpn11; human 26S proteasome, Ub4-pepOG fluorescence polarization; 20S core pre-blocked with epoxomicin; inhibition, % at 20 µM; 360,000 compounds, 0.59% hits;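 active = inhibition at 20 µM, scaled to each plate's controls, above about 33%, limit read from the data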
# Target sequence (O00487 whole entry, looked up): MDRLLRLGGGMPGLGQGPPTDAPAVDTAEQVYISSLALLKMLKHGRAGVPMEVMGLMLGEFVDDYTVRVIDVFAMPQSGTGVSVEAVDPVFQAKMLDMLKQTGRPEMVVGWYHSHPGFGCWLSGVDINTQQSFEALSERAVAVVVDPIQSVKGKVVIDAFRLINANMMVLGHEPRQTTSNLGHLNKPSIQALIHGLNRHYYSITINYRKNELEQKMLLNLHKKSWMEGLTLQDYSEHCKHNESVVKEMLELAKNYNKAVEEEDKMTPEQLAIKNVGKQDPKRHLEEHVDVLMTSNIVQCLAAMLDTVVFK
# ZTA DNA inh = blocks Epstein-Barr virus ZTA, an EBNA-1 counter-screen. ZTA-DNA binding, fluorescence polarization. inhibition, % at 11 µM. 320,000 compounds, 0.15% hits. AID 2234; in the data active = inhibition above about 33%
# Target sequence (P03206 whole entry, looked up): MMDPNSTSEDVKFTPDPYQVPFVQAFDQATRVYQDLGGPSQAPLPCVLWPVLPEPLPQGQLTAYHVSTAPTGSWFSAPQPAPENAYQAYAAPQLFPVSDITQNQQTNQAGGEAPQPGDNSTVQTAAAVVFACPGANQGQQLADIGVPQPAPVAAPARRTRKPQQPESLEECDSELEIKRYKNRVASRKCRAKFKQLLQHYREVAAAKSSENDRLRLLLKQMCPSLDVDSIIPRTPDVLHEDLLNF
# dFosB activator = activators of mouse delta FosB homodimer; P13346; purified delta FosB, TAMRA-CDK5 oligo fluorescence polarization; percent of positive-control signal above neutral wells; activation, % at 25 µM; 340,000 compounds, 0.99% hits; AID 493131;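 active = mean activation above about 17%, with every replicate also reaching it, limit read from the data, passing the limit was not always enough; inconclusive = only one of the two conditions met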
# Starred values were filed as active, the others as inactive; ? = inconclusive; nt = no result shown. Compounds with a hit are over-represented: about 4.5% of the library has one in this group of screens.
SMILES,EBNA-1 inhibitor,TPT1 inh,GRIN3A LBD mod,Rpn11 inh,ZTA DNA inh,dFosB activator
O=C(CC1S/C(=N/N=C/c2cccs2)NC1=O)Nc1ccc(Cl)c(Cl)c1 (stereo unspecified),-3,-1,28*,-2,2,?
O=C1COC(c2ccccc2)C2CCCCN12 (stereo unspecified),6,1,16*,-1,8,7
CC(C)(C)C(=O)CN1CCN(S(=O)(=O)c2ccc(F)cc2)CC1,-4,-3,12*,-3,-1,-4
CN1CCN(CC(O)COC(c2ccc(Cl)cc2)c2ccc(Cl)cc2)CC1 (stereo unspecified),1,1,-1,-29,3,22*
O=C(/C=C/c1c(Cl)nc2ccccn12)Nc1ccc(F)cc1,8,-1,4,-4,12,-4
O=C(CC1Nc2ccccc2NC1=O)Nc1cc(Cl)cc(Cl)c1 (stereo unspecified),-4,2,29*,5,-5,0
CN(Cc1c(C(=O)N/N=C/c2cc(F)ccc2F)nnn1-c1nonc1N)C1CCCCC1,-21,2,-1,-4,-2,-8
Nc1nc(Nc2ccc(Cl)cc2)nc2ccccc12,4,-2,39*,2,-5,9
O=C1/C(=C/c2ccco2)CCC1C1CCCC1 (stereo unspecified),6,-2,-1,3,25,-9
Cc1ccc(NC(=O)CSc2nnc(NC(=O)c3ccco3)s2)cc1,11,-3,13*,2,-9,-6
CC1=C(C(=O)Nc2ccccc2)C(c2ccc(C)cc2)N=C(Nc2nc3ccccc3o2)N1 (stereo unspecified),-13,3,1,-2,-18,42*
NC1(C#Cc2ccc3oc(=O)c(-n4cc(-c5ccsc5)nn4)cc3c2)CCCCC1,nt,nt,-2,44*,-6,5
COc1cc(/C=C2\SC(N)=NC2=O)ccc1OCC(=O)Nc1ccc(C)cc1,12,2,-12,6,-13,79*
NC(=O)c1cc(-c2csc(-c3cccnc3)n2)ccc1O,-7,0,20*,-5,-15,11
CCc1ccc(-c2cc(C)no2)cc1S(=O)(=O)NCCN1CCC(C)CC1,-2,-2,15*,2,5,-13
CCOC(=O)C1=C(C)N=c2s/c(=C\c3ccc(C(=O)O)cc3)c(=O)n2C1c1ccc(OC)cc1OC (stereo unspecified),-2,1,429*,6,-4,0
O=C(CSc1nc2ccccc2[nH]1)c1ccccc1F,-6,-2,-2,-4,7,-8
COc1ccc([C@H]2CC(=O)C=C(c3ccc4[nH]ccc4c3)C2)cc1OC,nt,nt,-7,-3,9,-4
CON=C1C=C(C)C(=O)C(C)=C1C,nt,nt,0,3,nt,7
O=C(Nc1ccc(OCc2ccccc2)cc1)Nc1cccnc1,-6,3,15*,-2,11,12
Cc1cc(C)nc(N/N=C/c2ccccc2OCc2ccccc2)n1,0,-2,12*,-1,-9,-10
CCCCCC(=O)NC(=S)Nc1ccc(Cl)cn1,6,0,1,1,3,-3
CCOC(=O)c1ccc(NC(=O)c2ncn3c2C(=O)NC[C@@H]3C)cc1,nt,nt,nt,-2,nt,nt
Cn1c2ccccc2c2cc(/C=N/NC(=O)c3ccc(O)cc3O)ccc21,-22,-3,30*,5,-12,-1
O=C(C(=O)c1cccnc1)c1cccnc1,5,-1,2,5,-2,4
SMILES,EBNA-1 inhibitor,TPT1 inh,GRIN3A LBD mod,Rpn11 inh,ZTA DNA inh,dFosB activator
O=C(COC(=O)C1CCN(c2ccc(C(F)(F)F)cn2)CC1)Nc1ccc(Cl)cc1,4,1,24*,-4,3,6
CC(C(=O)NC(=O)NC1CCCCC1)N1CCN(C(c2ccccc2)c2ccccc2)CC1 (stereo unspecified),-8,0,-1,1,-13,-5
COc1ccc(OCCCC(=O)Nc2cc(S(=O)(=O)N3CCCCC3)ccc2C)cc1,nt,nt,-2,-5,-11,-4
Cc1ccc(S(=O)(=O)N2CCN(c3ccc(C(=O)N4CCOCC4)cc3[N+](=O)[O-])CC2)cc1,4,1,-10,0,11,-3
Cc1cccc(NC(=O)c2ccc(NC(=O)c3ccccc3Br)cc2)c1,-3,-6,27*,-6,2,?
COc1ccccc1CNC(=O)C1CC2Cn3c(nc4cc5ccccc5cc43)C2N1C (stereo unspecified),15,1,1,-3,0,-7
C#CCOCCOCCOCCNc1nc(N2CCN(C(=O)CCCCCCCCCCNC(=O)[C@H](CCCCN)n3cc(CCCC(=O)O)nn3)CC2)nc(N2CCN(C(=O)CCCCCCCCCCNC(=O)[C@@H]([C@H](C)O)n3cc(C)nn3)CC2)n1,7,-2,-3,-3,5,-1
O=C(O)/C=C/c1ccc(Oc2ncccn2)cc1,4,-2,1,1,-7,4
O=C(Nc1ccc([N+](=O)[O-])cc1)Nc1ccc(OC(F)F)c(Cl)c1,-4,-2,15*,-3,1,-2
Cc1ccc(C=Nc2ccccc2C(N)=O)o1,1,0,0,3,12,6
COc1cc2nc(NCCCN3CCN(C)CC3)n3nc(-c4ccccc4)nc3c2cc1OC,3,1,4,5,9,166*
Cc1ccc2nc(C)c(C(=O)N/N=C/c3ccco3)cc2c1,6,-2,11*,4,22,-10
CCOc1ccc(/C=C/C(=O)Nc2ccc(OC)cc2[N+](=O)[O-])cc1,-4,-16,28*,nt,21,-7
Cc1ccc(SC[C@H](Cc2ccccc2)N2CCN(CCc3ccccc3)CCC2=O)cc1,-4,0,19*,0,-2,0
COc1ccc(/C=C/C(=O)OCC(=O)Nc2ccc3[nH]c(=O)[nH]c3c2)cc1OC,-7,-1,0,-4,-21,3
COc1ccc(NC(=O)Nc2ccc(OCc3ccccc3)cc2)cn1,nt,nt,29*,-52,nt,-13
Cc1ccc(C(=O)NCCC(=O)Nc2ccccc2C)cc1,-17,-2,-2,2,3,5
CC(C)(C)c1ccc(C(=O)NNc2ncccc2-n2cccc2)cc1,-4,1,-1,-4,1,-5
Oc1ccc2n[nH]nc2c1,0,-1,-2,6,4,-1
O=C(NCc1ccccc1)C1CC(=O)N(c2ccc(OCC(=O)N3CCOCC3)cc2)C1 (stereo unspecified),4,-2,0,1,8,-8
N#CCCN(C(=O)COC(=O)c1ccc2c(=O)n3c(nc2c1)CCC3)c1ccc(F)cc1,12,-3,-2,-11,-2,-11
COCCC(=O)Nc1ccc2c(c1)CN(C(=O)c1ccc(CSC)o1)CC2,4,2,-4,5,2,0
COC(=O)N/N=C/c1cccc([N+](=O)[O-])c1,-4,-4,-2,-8,7,2
